NPSR antagonist: neuropeptide S receptor (human) antagonism, cAMP; Q6W5P4; CHO-NPSR cells, cAMP TR-FRET, antagonist mode; Potency, µM (series often up to 38.3 µM), for the others: at the top dose activity change, negative = inhibition, usual class: inhibitors; 1% of 220,000 active; AID 1461; further: potency means the concentration at half of the fitted maximal effect; on the % scale 0 is the no-effect control and ±100 the full control effect; nearly all actives have a fitted effect of over 50% in size
TRb SRC2 PPI: TRbeta-SRC2 interaction inhibition. P10828. TRbeta-SRC2 peptide binding, fluorescence polarization; receptor liganded with 1 µM T3. Potency, µM (highest dose often 106 µM), inactives show top-dose activity change, negative = inhibition, hits mostly inhibitors. 0.065% of 280,000 active;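 further: potency means the concentration at half of the fitted maximal effect; plate controls were bound peptide for no effect and peptide without receptor for full effect; nearly all actives have a fitted effect of over 50% in size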
Target sequence (P10828 whole entry, looked up): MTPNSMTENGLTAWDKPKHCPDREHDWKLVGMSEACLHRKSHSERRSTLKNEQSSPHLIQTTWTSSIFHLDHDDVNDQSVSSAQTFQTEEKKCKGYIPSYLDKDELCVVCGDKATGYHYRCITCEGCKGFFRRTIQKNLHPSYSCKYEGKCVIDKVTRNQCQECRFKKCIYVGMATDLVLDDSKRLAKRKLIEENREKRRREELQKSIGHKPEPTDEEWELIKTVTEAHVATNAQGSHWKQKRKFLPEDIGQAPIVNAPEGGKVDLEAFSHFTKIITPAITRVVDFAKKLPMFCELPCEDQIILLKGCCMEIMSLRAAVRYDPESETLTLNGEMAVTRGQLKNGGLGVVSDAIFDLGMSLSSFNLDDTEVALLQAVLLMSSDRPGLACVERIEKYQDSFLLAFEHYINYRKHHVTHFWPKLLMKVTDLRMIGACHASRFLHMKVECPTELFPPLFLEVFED
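Human TRb ligand-binding domain (0.6 uM) is mixed with 20 nM Texas Red SRC2 peptide and 1 uM T3; after compound addition and 5 hr at ambient temperature, polarization is measured and normalized to unbound and bound controls.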
TSHR antagonist: blocks TSH signaling through the human TSH receptor. P16473. TSHR-expressing cells, TSH-stimulated cAMP HTRF, 2 h; stronger effect = lower value. activity change, negative = inhibition, % at 11.5 µM. 0.2% of 330,000 active. AID 504810;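 active means activity change below a set negative limit, meaning inhibition stronger than a set level, cut at about -70% in these data; inconclusive means activity change between two set negative limits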; further: on the % scale 0 is the no-effect control and ±100 the full control effect
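Antagonism was scored as loss of TSH-driven cAMP in TSHR cells, stimulated with 4nM TSH (EC80) for 2 hours at 37 deg C and detected by homogeneous HTRF competition immunoassay.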
FBPA coupling cs: inhibits coupling enzyme system, counter-screen for aldolase hits | coupling enzyme system counterscreen, AmpLite Red fluorescence | activity change, negative = inhibition, % at 58.2 µM, hits read low | 0.67% of 290,000 active; in the data active means activity change below about -30%; further: on the % scale 0 is the no-effect control and ±100 the full control effect
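Coupling enzymes only (glyceraldehyde-3-phosphate) + compound, at 57.5 uM final, 10 min RT; add substrate/coupling/AmpLite Red mix, 20 min RT; fluorescence ex 525/em 598 nm. Actives flag coupling-system interference.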
TCR act: T cell receptor activation. AID 504894. 330,000 tested, under 10 active. Potency, µM (top dose mostly 9.22 µM), for the others: at the highest dose activation of IL-2 secretion, hits mostly activators. primary human leukocytes, anti-CD3, IL-2 HTRF, 48 h; further: % of control where 0% means no effect
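TCR engagement came from a-CD3 beads alone, with compounds added to primary human leukocytes for 48 hr. Secreted IL-2 bridged europium cryptate- and d2-labelled anti-IL-2 antibodies, giving FRET emission at 665nm after 320nm excitation.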
TexasRed fluor: alters Texas Red total fluorescence, flagging assay interference; TRb/SRC2 Texas Red total fluorescence interference; Potency, µM (highest dose often 106 µM), without a hit: at the top dose fluorescence change, negative = quenching; 0.29% of 280,000 active; active means well fitted curve in either direction with a large enough effect; inconclusive means small, poorly fitted or top-dose-only effect; further: potency means the concentration at half of the fitted maximal effect; on the % scale 0 is the no-effect control and ±100 the full control effect
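Flags fluorescent or light-absorbing compounds by total fluorescence, S + 2P, at 555 nm excitation and 632 nm emission. Mixture: 20 nM Texas Red SRC2 peptide, 0.6 uM human TRb LBD, 1 uM T3, 5% DMSO; compound exposure 5 h at ambient temperature.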
An asterisk follows results filed as active; u = inconclusive; x = no result shown; ! = a repeat was not active; [ ] = another dose, or the depositor's remark. Most compounds without a hit are left out; they make up all but 1% or so of the library. Unless noted, the call rests on the fitted dose curve; in most records, active means well fitted curve in the direction sought with a large enough effect; inconclusive means small, poorly fitted or top-dose-only effect, or another doubt; inactive means no such curve, though single readings can be large; an effect the other way counts as inactive or inconclusive.

SMILES | NPSR antagonist | TRb SRC2 PPI | TSHR antagonist | FBPA coupling cs | TCR act | TexasRed fluor
O=C(N=Nc1c(O)[nH]c2ccc(Br)cc12)c1ccccc1-n1cccc1 | 13µM* | -3% | 15 | 2 | 3% | -8%
O=[N+]([O-])c1cc([N+](=O)[O-])c(N2CCOCC2)cc1NCc1ccccc1 | -18%[46.1 µM] | -10% | -9 | 2 | 2% | -4%
CCc1nnc(NC(=O)c2cccc(S(=O)(=O)N3CCc4ccccc43)c2)s1 | -13%[46.1 µM] | 6% | -16 | -1 | 4% | 1%
CC[n+]1c(/C=C/c2c[nH]c3ccccc23)ccc2cc(C)ccc21 | 13µM* | 4% | -17 | -4 | 5% | 0%
CCCc1ccc(-c2ccc(C(=O)Oc3ccc(Br)cc3)cc2)nc1 | x | -27%[53 µM] | x | x | x | 0.035µM*[quencher]
CCOC(=O)c1c(C)n(-c2ccc(C)cc2)c2c(CC(C)=O)c(Br)c(OC)c(O)c12 | 10µM* | -16% | -9 | 0 | 6% | 1%
CCOc1ccc(CNC(=O)C2CCCN(S(=O)(=O)c3ccc4c(c3)CCCC(=O)N4)C2)cc1 (configuration not stated) | x | -4% | x | x | x | -1%
Cc1ccc(S(=O)(=O)NC2=C(N3CCN(Cc4ccccc4)CC3)C(=O)c3ccccc3C2=O)cc1 | -14%[46.1 µM] | -1% | 1 | -34* | 8% | -6%
CCOC(=O)c1c(C)oc2c1c(C(c1ccncc1)N1CCOCC1)c(O)c1ccccc12 (configuration not stated) | -16%[46.1 µM] | 10% | 6 | -48* | 1% | -2%
COc1cc(NS(=O)(=O)c2ccc3[nH]c4c(c3c2)CCCC4)cc(OC)c1OC | x | -15% | x | x | x | 20µM*[quencher]
COC(=O)c1c(NC(=O)Cc2coc3cc(C)ccc23)sc2c1CCC2 | x | 20%[53 µM] | x | x | x | 3.5µM*[quencher]
O=C(CSc1cn(CCNC(=O)c2c(F)cccc2F)c2ccccc12)Nc1ccc(F)cc1 | x | 13% | x | x | x | 8%
CCOc1ccc(NC(=O)c2cnn3c2NC(c2cccc(OC)c2)=CC3c2ccccc2)cc1 (configuration not stated) | x | 0% | x | x | x | 1%
O=C(NCc1ccc(F)cc1)c1ccncc1 | x | x | -121* | -2 | -1% | x
O=C(Nc1ccc(F)cc1)Nc1ccc(N2CCOCC2)c2nonc12 | -6% | -11% | -7 | -10 | -7% | 4%
COc1ccc(NC(=S)NC(NC(=O)c2cccc(Cl)c2)C(Cl)(Cl)Cl)c([N+](=O)[O-])c1 (configuration not stated) | 10µM* | -5% | -25 | -2 | -4% | -5%
O=C1Nc2ccccc2C1Cc1ccc(Br)cc1 (configuration not stated) | x | 2% | x | x | x | -22%
Cc1ccc(NC(=O)c2ccc(-n3cccn3)c([N+](=O)[O-])c2)cc1 | -10%[46.1 µM] | -9% | -4 | -12 | -1% | -1%
CCn1c(Cl)c(C=O)s/c1=N\S(=O)(=O)c1ccccc1 | 10µM* | -2% | -98* | 5 | -4% | 1%
COc1ccc2oc(-c3ccc(C)c(NC(=O)c4cccnc4)c3)nc2c1 | x | 4% | x | x | x | -2%
COc1cccc(OC)c1OCc1cc(C2C3CCCC=C3C(C#N)=C(N)C2(C#N)C#N)c(C)cc1C (configuration not stated) | 3.2µM* | 1% | -2 | -12 | 0% | 7%
S=C([S-])NCCNC(=S)[S-].[Mn+2] | x | 4%[201 µM] | x | x | x | 3%[201 µM]
Cc1cc(NC(=O)CN(C)S(=O)(=O)c2ccc3c(c2)CCC(=O)N3)ccc1Br | x | 0% | x | x | x | -33%
COc1c(Cl)cc(C(=O)N(Cc2ccc(C)o2)C2CCS(=O)(=O)C2)cc1Cl (configuration not stated) | x | 2% | x | x | x | -13%
Cc1csc2nc(CSc3nc4ccccc4o3)cn12 | -7%[46.1 µM] | -19% | 7 | -51* | 3% | 3%
SMILES | NPSR antagonist | TRb SRC2 PPI | TSHR antagonist | FBPA coupling cs | TCR act | TexasRed fluor
COc1cccc(CNC(=O)CN2N=C(c3ccc(C)cc3)CCC2=O)c1 | x | 2% | x | x | x | -3%
COC(=O)C1CCN(C2=C(NS(=O)(=O)c3ccc(Cl)cc3)C(=O)c3ccccc3C2=O)CC1 | -24% | -1% | 3 | -25 | 8% | 2%
CC(C)OB(OC(C)C)OC(C)C | x | 3%[201 µM] | x | x | x | -4%[201 µM]
COc1ccc(NC(=O)c2cc(-c3ccc(F)cc3)no2)cc1OC | x | 2% | x | x | x | -11%
Cc1ccc(NCc2ccccc2OCc2ccccc2F)cc1 | -22%[46.1 µM] | -6% | 10 | -6 | 3% | -6%
O=C(Nc1ccc(Br)cc1)N1CCC(CN2CCCC2)CC1 | x | u | x | x | x | 45µM*[quencher]
Cc1ccsc1C1NC(=O)c2c(sc3c2CCN(C)C3)N1 (configuration not stated) | -13%[46.1 µM] | -11% | -1 | -1 | 1% | 17%
Cc1ccc(S(=O)(=O)c2cn(C)c3cc(N4CCCC(C)C4)c(F)cc3c2=O)c(C)c1 (configuration not stated) | x | -2% | x | x | x | -20%
O=C(Nc1nccc(-c2cccs2)n1)c1ccccc1Cl | -10%[46.1 µM] | -1% | 4 | 7 | 5% | -2%
CC(C)(C)C(=O)[C@@H]1[C@@H]2C(=O)N(c3ccc4c(c3)OCCO4)C(=O)[C@@H]2C2c3ccccc3C=CN21 (some centres not stated) | -16%[46.1 µM] | -11% | 7 | -30* | 5% | -3%
c1ccc(Cc2nnc3n2N=C(c2ccccc2)CS3)cc1 | -4% | 1% | 14 | -54* | x | 2%
COc1ccc2sc(-c3ccc(S(C)(=O)=O)cc3)c(C#CCO)c2c1 | x | x | -78* | x | 10% | x
Cc1ncc(CCl)c2c1OC(C)(C)OC2 | -33%[46.1 µM] | 2% | 1 | -38* | -1%[46.1 µM] | 0%
CC1(C)OC(C)(C)/C(=C/Nc2ccc(O)cc2)C1=O | -6% | 9% | 3 | -44* | 9%[46.1 µM] | 1%
CCCCC(CC)C(=O)OCCOCCOCCOC(=O)C(CC)CCCC (configuration not stated) | x | 1%[201 µM] | x | x | x | -3%[201 µM]
COc1ccc(NS(=O)(=O)c2cc(NC(=O)C3CC3)ccc2N2CCCCC2)cc1 | 13µM* | 0% | 5 | -5 | -5% | -2%
CCN(Cc1ccncc1)Cc1c(O)ccc2cc(Br)ccc12 | -34% | -5% | -14 | -54* | 0% | 3%
CCc1cccc(C)c1NC(=O)CN1C(=O)C2(SCC(=O)N2c2cc(C)cc(C)c2)c2ccccc21 (configuration not stated) | x | -2% | x | x | x | -3%

Screens as filed in PubChem BioAssay.
